Assay results: PubChem BioAssay (EPA / NIEHS)
Results filed as inconclusive are left out. Active and inactive are the calls of the source. How the source made its calls: active means hit-call score of the fitted dose curve at least 0.9, where 1 is the maximum; inconclusive means response in the unintended direction; inactive means score below 0.9.

Key:
[1] = target: Estrogen receptor beta (Homo sapiens) (UniProt Q92731); assay: OT_ER_ERbERb_0480: Odyssey Thera (OT) 8-hour HEK293T Protein-Complementation Assay for Estrogen Receptor-beta/-beta Homodimer (AID 2283357);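 further: active means signal gain over DMSO baseline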
How it was run: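 Homodimerization of ER-beta LBD measured by protein-fragment complementation in HEK293T; 8 h dosing; fixed, Draq5 counterstain; fluorescence intensity gain over DMSO baseline, positive fitting direction; laser scanning cytometry.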

[2] = system: guinea pig Dopamine Transporter (DAT), gene 100714898; assay: NVS_TR_gDAT: NovaScreen (NVS) Transporter Assay for guinea pig Dopamine Transporter (DAT) (AID 2283369);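 further: active compounds lower bound radioligand signal relative to DMSO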
How it was run: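 Cell-free striatal membrane prep (guinea pig), 2 h exposure, filtration + scintillation readout of radioligand binding. Single-point 25 uM duplicate; actives rerun singleton, top conc 50 uM.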

[3] = target: Glucocorticoid receptor (Homo sapiens) (UniProt P04150); assay: NVS_NR_hGR: NovaScreen (NVS) Nuclear Receptor Binding Assay for human Glucocorticoid Receptor (GR) (AID 2283363)
How it was run: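 Filter scintillation readout of tritiated/iodinated radioligand displaced by test chemical; cell-free extracted protein; 16 h. DMSO = negative control/baseline. Duplicate single-point 25 uM screen, then concentration-response on actives.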

[4] = target: Peroxisome proliferator-activated receptor gamma (Homo sapiens) (UniProt P37231); assay: NVS_NR_hPPARg: NovaScreen (NVS) Nuclear Receptor Binding Assay for human Peroxisome Proliferator-activated Receptor gamma (PPARg) (AID 2283370)
How it was run: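 FP read-out, 2 h post-dose, cell-free extracted receptor protein. Signal loss vs DMSO negative control = binding activity. Single-conc duplicate HTS at 25 uM; concentration-response follow-up for actives.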

Chain of Glucocorticoid receptor (Homo sapiens) (P04150 whole entry, looked up): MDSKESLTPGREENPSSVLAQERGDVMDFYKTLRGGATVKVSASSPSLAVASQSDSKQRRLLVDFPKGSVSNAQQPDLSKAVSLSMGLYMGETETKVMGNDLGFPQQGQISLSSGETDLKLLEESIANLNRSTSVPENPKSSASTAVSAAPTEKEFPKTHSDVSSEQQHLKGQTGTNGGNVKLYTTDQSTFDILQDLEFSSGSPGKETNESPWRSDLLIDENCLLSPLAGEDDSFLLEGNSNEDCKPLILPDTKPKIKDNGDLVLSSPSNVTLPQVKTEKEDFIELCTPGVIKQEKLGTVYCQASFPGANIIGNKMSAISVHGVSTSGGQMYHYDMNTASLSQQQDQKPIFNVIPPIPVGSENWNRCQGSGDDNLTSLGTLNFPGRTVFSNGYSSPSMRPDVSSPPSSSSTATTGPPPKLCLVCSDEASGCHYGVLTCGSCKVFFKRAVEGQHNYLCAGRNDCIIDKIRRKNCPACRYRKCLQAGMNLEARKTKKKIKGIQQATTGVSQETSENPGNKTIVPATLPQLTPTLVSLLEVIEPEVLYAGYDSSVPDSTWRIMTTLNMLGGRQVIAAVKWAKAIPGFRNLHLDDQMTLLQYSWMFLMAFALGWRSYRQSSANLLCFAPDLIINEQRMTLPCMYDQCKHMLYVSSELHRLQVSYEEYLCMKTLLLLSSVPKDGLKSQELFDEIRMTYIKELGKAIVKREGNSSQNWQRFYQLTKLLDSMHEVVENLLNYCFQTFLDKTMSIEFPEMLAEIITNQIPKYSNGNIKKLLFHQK
Chain of Estrogen receptor beta (Homo sapiens) (Q92731 whole entry, looked up, the tested form may be a part): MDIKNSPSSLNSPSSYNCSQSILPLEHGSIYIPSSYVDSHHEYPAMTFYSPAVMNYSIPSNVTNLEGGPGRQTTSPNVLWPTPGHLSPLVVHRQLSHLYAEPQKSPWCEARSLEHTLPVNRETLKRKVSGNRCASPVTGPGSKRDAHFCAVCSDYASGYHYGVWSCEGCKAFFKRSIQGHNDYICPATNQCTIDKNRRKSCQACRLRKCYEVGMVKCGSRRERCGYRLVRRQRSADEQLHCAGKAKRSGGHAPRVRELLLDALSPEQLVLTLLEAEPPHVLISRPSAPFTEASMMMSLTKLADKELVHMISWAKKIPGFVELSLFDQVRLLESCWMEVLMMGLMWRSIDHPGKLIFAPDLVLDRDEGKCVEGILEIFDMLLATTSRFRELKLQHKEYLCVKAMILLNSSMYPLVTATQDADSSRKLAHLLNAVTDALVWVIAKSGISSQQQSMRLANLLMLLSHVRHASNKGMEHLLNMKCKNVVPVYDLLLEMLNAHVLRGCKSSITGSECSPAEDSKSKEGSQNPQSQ
Chain of Peroxisome proliferator-activated receptor gamma (Homo sapiens) (P37231 whole entry, looked up): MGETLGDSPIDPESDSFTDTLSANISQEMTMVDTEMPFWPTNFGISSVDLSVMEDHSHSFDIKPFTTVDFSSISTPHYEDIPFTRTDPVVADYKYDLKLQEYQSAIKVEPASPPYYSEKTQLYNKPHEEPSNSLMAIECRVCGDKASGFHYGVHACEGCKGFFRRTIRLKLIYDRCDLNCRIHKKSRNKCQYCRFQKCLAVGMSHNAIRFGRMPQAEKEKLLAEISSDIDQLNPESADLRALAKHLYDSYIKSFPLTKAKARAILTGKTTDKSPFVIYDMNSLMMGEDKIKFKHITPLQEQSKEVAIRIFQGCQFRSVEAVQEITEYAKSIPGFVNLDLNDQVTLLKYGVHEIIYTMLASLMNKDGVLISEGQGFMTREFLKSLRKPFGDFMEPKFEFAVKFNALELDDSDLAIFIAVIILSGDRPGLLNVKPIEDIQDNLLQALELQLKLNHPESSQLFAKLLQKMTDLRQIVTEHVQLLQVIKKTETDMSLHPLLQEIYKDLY

Row | SMILES | outcome [1] | outcome [2] | outcome [3] | outcome [4]
1 | CC(COCC(C)OC(=O)c1ccccc1)OC(=O)c1ccccc1 (stereo not drawn) | inactive | inactive | – | –
2 | S=c1[nH]c2ccccc2s1 | inactive | – | inactive | inactive
3 | CCCCC(CC)COP(=O)(OCC(CC)CCCC)OCC(CC)CCCC (stereo not drawn) | – | inactive | inactive | inactive
